Laboratory results reported in ChEMBL document CHEMBL3988442, “University of Dundee, Small-Polar-MMV Screening Library” (2021).
Hit rate of the full screen: of about 48,000 compounds, about 13,000 (27%) showed an effect of 50% or more. Some of the results follow.

What follows are molecules tested on Wolbachia pipientis (assay: Anti-Wolbachia Cell-Based Screen). Conditions: 5 µM.
Format: functional
Design: scale not given: in the data most compounds retested in dose-response had high values
For `CC(C)c1nc(C2CCCN2C(=O)c2ccc(N(C)C)nn2)no1` (stereo unspecified), the “Percent Effect” value was 2.138%. `Cc1cc(C(=O)Nc2ccc(OCC3CCOCC3)cc2)[nH]n1` was tested, and the “Percent Effect” value was 0.7277%. `COc1cc(NC(=O)c2cscn2)ncn1` was tested, and the “Percent Effect” value was -4.682%. In the case of `CCN1CCCN(c2ncccc2C(=O)N2CCCCC2)CC1`, the “Percent Effect” value is reported as -13.17%. For `CCNC(=O)[C@@H]1C[C@H](NC(=O)Cc2ccsc2)CN1Cc1ccc(C)o1`, the “Percent Effect” value was 8.656%. With `COCCCN(Cc1cnc(C2CCCCC2)nc1)C1CCN(C)CC1` the “Percent Effect” value was 105.2%. `CNC(=O)CN1C(=O)CCC12CCCN(Cc1ccccc1F)C2` (stereo unspecified) was tested, and the “Percent Effect” value was -35.38%. In the case of `CO[C@H]1COCCN(C(=O)c2ccc(C(F)(F)F)cc2)C1`, the “Percent Effect” value is reported as -0.5949%. `OCCN(Cc1cccnc1)c1ccc(Br)cn1` was tested, and the “Percent Effect” value was -12.52%. With `Cc1nnc(C(C)N2CCN(Cc3ccc(C(F)(F)F)cc3)CC2)o1` (stereo unspecified) the “Percent Effect” value was 124.3%. For `Cc1nccn1-c1ccc(CNC(=O)c2ccc[nH]2)cn1`, the “Percent Effect” value was 15.47%. `CNc1ncc(CN2CCC(c3nnsc3S(C)(=O)=O)CC2)cn1` was tested, and the “Percent Effect” value was 122%. For `CC(NC(=O)c1ccnn1C)c1ccc(OCC2CC2)c(F)c1` (stereo unspecified), the “Percent Effect” value was 28.88%. `CCN1C(=O)CCC12CCN(S(=O)(=O)c1ccccc1)CC2` was tested, and the “Percent Effect” value was -5.531%. `O=C(O)C(F)(F)F.O=C(O)C(F)(F)F.O=C(O)[C@]12CCCN(Cc3ccsc3)C[C@H]1CN(c1ccccn1)C2` was tested, and the “Percent Effect” value was -13.21%. For `O=C(c1cc(COc2ccc3c(c2)OCO3)[nH]n1)N1CCCCO1`, the “Percent Effect” value was 18.38%. With `CCOCC1CN(Cc2ccoc2)Cc2nn(CC3CC3)cc21.O=C(O)C(F)(F)F` (stereo unspecified) the “Percent Effect” value was -8.348%. For `Cc1nccc(N2CCC(Cc3cccc(C(=O)O)c3)CC2)n1`, the “Percent Effect” value was 4.494%. For `Cc1occc1C(=O)N1CCC2(CCN(Cc3nccs3)C2)CC1.O=C(O)C(F)(F)F`, the “Percent Effect” value was -10.35%. In the case of `COCCNC(=O)Cn1c(-c2ccco2)cc2cccnc21`, the “Percent Effect” value is reported as 97.97%. In the case of `O=C(CCc1ccc2c(c1)OCO2)N1CCCCC1Cn1cccn1` (stereo unspecified), the “Percent Effect” value is reported as 137.4%. With `Cc1ccc(N2CCCC(NCc3cscn3)C2)nn1` (stereo unspecified) the “Percent Effect” value was -5.01%. `CCC(=O)N(CC)C(c1cccnc1)c1ccc2c(c1)CCO2` (stereo unspecified) was tested, and the “Percent Effect” value was -9.514%. `Cc1cc(N(C)C)nc(C2(C)CCNCC2)n1` was tested, and the “Percent Effect” value was 87.74%. In the case of `COCC(c1ccccn1)N(C)C(=O)c1cc(-c2ccccc2O)n[nH]1` (stereo unspecified), the “Percent Effect” value is reported as -8.202%. `CC(=O)Nc1ccc(CN2CCOC2=O)cc1` was tested, and the “Percent Effect” value was -1.092%. With `CCc1nccn1C1CCCN(C(=O)c2ccc3[nH]nnc3c2)C1` (stereo unspecified) the “Percent Effect” value was -5.197%. With `Cc1nn(C)c(N(C)C)c1CNC(C)COc1ccccc1F` (stereo unspecified) the “Percent Effect” value was 101.5%. In the case of `Cc1cnc2n(c1=O)C(CC(=O)NCc1ccco1)CS2` (stereo unspecified), the “Percent Effect” value is reported as 71.35%. `O=C(CCC1CCN(C(=O)c2csnn2)CC1)NCc1cccc(Cl)c1` was tested, and the “Percent Effect” value was -4.206%. With `Cc1cc(CNC(=O)C2CCCCN2C(=O)OC(C)(C)C)no1` (stereo unspecified) the “Percent Effect” value was 8.299%. `CSCCN1CCN(c2nc(N)ncc2C)CC1` was tested, and the “Percent Effect” value was -15.55%. `CN(C(=O)COC1CCCC1)C1CCN(CC2CCOC2)CC1` (stereo unspecified) was tested, and the “Percent Effect” value was -27.33%. For `Cn1cc(C2(C)CN(Cc3ccc(N4CCCC4)nc3)CCO2)cn1` (stereo unspecified), the “Percent Effect” value was -5.624%. With `CCCN(CCC)C(=O)CN1CCCC1C(=O)N(C)C` (stereo unspecified) the “Percent Effect” value was 15.58%. In the case of `Cc1ccc(C(=O)N2CC(c3cccnc3)C2)cc1N1CCNC1=O`, the “Percent Effect” value is reported as -5.741%. `Cc1cnc(C(=O)N2C[C@H]3CCCC(OCc4cccnc4)[C@H]3C2)cn1` (stereo partly specified) was tested, and the “Percent Effect” value was -8.577%. In the case of `Cn1cc(CNC2CCS(=O)(=O)C2)c(-c2cc3ccccc3o2)n1` (stereo unspecified), the “Percent Effect” value is reported as -8.31%. `CS(=O)(=O)N[C@H]1CN(CCOCc2ccccc2)C[C@@H]1C1CC1` was tested, and the “Percent Effect” value was -6.261%. `CNC(=O)c1csc(-c2cccnc2)n1` was tested, and the “Percent Effect” value was 130%. `CC(=O)N1CCN(c2ccnc(C)n2)CC(COc2ccccc2)C1` (stereo unspecified) was tested, and the “Percent Effect” value was 112.4%. In the case of `O=C(NC1CCCCC1)N1C[C@@H]2OCCN(C(=O)c3ccco3)[C@@H]2C1`, the “Percent Effect” value is reported as 2.504%. In the case of `CN(Cc1ccco1)C(=O)CN1CCCCC1Cn1cncn1` (stereo unspecified), the “Percent Effect” value is reported as -0.1414%. For `O=C(C1CN(c2ncc(F)cn2)CC12CCOCC2)N1CCOCC1` (stereo unspecified), the “Percent Effect” value was -0.101%. In the case of `CCN1CCN(c2nc(C(C)C)nc3c(C)nn(CC)c23)CC1`, the “Percent Effect” value is reported as -2.933%. With `CN1C[C@@H](N)C[C@H]1C(=O)N1CCC(Cc2ccc(F)cc2)CC1` the “Percent Effect” value was 81.94%. `CN(C)CCCNC(=O)c1ccnc(OCc2ccccc2)c1` was tested, and the “Percent Effect” value was -11.72%. For `CCn1ncnc1C1CC(=O)NCc2nc(N3CCOCC3)sc21` (stereo unspecified), the “Percent Effect” value was 112.6%. For `CCCOc1ccc2c(c1)OCC(C(=O)NC(C)Cn1ccnc1)=C2` (stereo unspecified), the “Percent Effect” value was 6.426%. For `O=C(c1ccnnc1)N1CCO[C@H]2[C@@H](OCc3cccnc3)CC[C@@H]21`, the “Percent Effect” value was -4.529%. With `CC(C)CN1C(=O)c2ccc(C(=O)NCCc3c[nH]cn3)cc2C1=O` the “Percent Effect” value was 4.031%. With `COCC1CC2(CCN(C(=O)c3occc3C)CC2)CO1` (stereo unspecified) the “Percent Effect” value was -1.906%. With `Cc1ccc(NC(=O)N2CCN(Cc3noc(C4CC4)n3)CC2)cc1` the “Percent Effect” value was 4.61%. `O=C(C1CCCCC1)N1CCC(c2n[nH]c3nccnc23)CC1` was tested, and the “Percent Effect” value was 126.4%. With `COC(=O)c1ccc(C(=O)NCc2nn(C)c3c2COCC3)cc1` the “Percent Effect” value was 116.6%. With `CCC(=O)c1ccc(OCC(=O)NCC2CCCO2)cc1` (stereo unspecified) the “Percent Effect” value was 8.672%. For `O=C1CC(c2ccc(C(=O)O)cc2)c2ncn(-c3ccc(Cl)cc3)c2N1` (stereo unspecified), the “Percent Effect” value was -3.148%. For `Cc1cn2c(=O)c(-c3ccnc(N[C@@H](C)CO)n3)cnc2s1`, the “Percent Effect” value was 99.21%. In the case of `Cc1nn(C)c(C)c1CN(Cc1cccn1-c1ncccn1)C(C)C`, the “Percent Effect” value is reported as -15.44%. `Cc1noc(C)c1CNc1cc(N2CCCC2CO)ncn1` (stereo unspecified) was tested, and the “Percent Effect” value was -3.514%. In the case of `COc1cccc(S(=O)(=O)CCNC2CCc3ncnn3C2)c1` (stereo unspecified), the “Percent Effect” value is reported as 109.9%. For `Clc1ccccc1OC1CCN(CC2CCOC2)CC1` (stereo unspecified), the “Percent Effect” value was -1.584%. In the case of `CCCNC(=O)C(C)Oc1ccc(F)cc1` (stereo unspecified), the “Percent Effect” value is reported as -16.03%. With `CCS(=O)(=O)c1ccc(N2CCC(NC(C)=O)CC2)cc1` the “Percent Effect” value was -5.151%. With `CCS(=O)(=O)N(C)CC(=O)Nc1ccc(Br)cn1` the “Percent Effect” value was 11.17%. For `CCc1nc(C2CCCN2C(=O)CCCn2cncn2)no1` (stereo unspecified), the “Percent Effect” value was 114.2%. `Cc1nnc(NCC(c2ccco2)N2CCCC2)c(C#N)c1C` (stereo unspecified) was tested, and the “Percent Effect” value was -0.3665%. In the case of `CCc1c(NCc2ccncc2)cnn1CC(C)C`, the “Percent Effect” value is reported as -6.7%. `O=C(Nc1cnn(CCN2CCOCC2)c1)c1ccccn1` was tested, and the “Percent Effect” value was -4.684%. With `CCC(CC)C(=O)N1CCN(C)c2ncccc2C1` the “Percent Effect” value was -0.9461%. For `O=C(c1ccccn1)N1CCc2nc(-c3cnccn3)nc(O)c2C1`, the “Percent Effect” value was -8.53%. In the case of `Cc1ccc(CN2C[C@H]3C[C@H](C(=O)NCC4CC4)N(C)[C@H]3C2)o1`, the “Percent Effect” value is reported as 105.7%. In the case of `CN1CCC(n2nc(Cc3cccc(Cl)c3)nc2Cn2cnnn2)CC1`, the “Percent Effect” value is reported as 20.47%. For `c1cc(CCn2ccc(NC3CCSCC3)n2)ccn1`, the “Percent Effect” value was 6.041%. For `Cc1ccc(CN2CC[C@@H](N3CCOCC3)[C@@H]2Cc2cccnc2)o1.O=C(O)C(F)(F)F.O=C(O)C(F)(F)F.O=C(O)C(F)(F)F`, the “Percent Effect” value was -6.789%. With `Cc1nc2c(C(=O)N[C@H]3C[C@H]4CN(C)CCN4C3)cccc2[nH]1` the “Percent Effect” value was 8.866%. With `Cc1ccc(C(=O)NCC2(O)CCOCC2)cc1Br` the “Percent Effect” value was -13.19%. `Cc1c(Cl)cccc1S(=O)(=O)NCC(O)c1cccn1C` (stereo unspecified) was tested, and the “Percent Effect” value was 9.208%. For `O=S1(=O)NC2(CCCN(Cc3ccc(Cl)cc3)C2)COc2ccccc21` (stereo unspecified), the “Percent Effect” value was 134.9%. `C[C@@H](O)CNc1c(NCc2ccco2)c(=O)c1=O` was tested, and the “Percent Effect” value was 100.7%. `CSc1nc(N)cc(N2C[C@@H]3CC[C@H](C2)N(Cc2cscn2)C3=O)n1` was tested, and the “Percent Effect” value was 0.1745%. In the case of `COCC(=O)N1CCC2(CC1)COc1ccccc1S(=O)(=O)N(C)C2`, the “Percent Effect” value is reported as 78.61%. For `Cc1nnc(N2CCC(CCn3ccnc3C)CC2)o1`, the “Percent Effect” value was 2.305%. `CNC(=O)c1cccc(C2CNCCN2C)c1` (stereo unspecified) was tested, and the “Percent Effect” value was -21.17%. `COc1ccc(Cl)cc1-c1cc(NC(=O)C2CNC(=O)N2)[nH]n1` (stereo unspecified) was tested, and the “Percent Effect” value was 7.586%. With `COc1ccccc1[C@@H]1CN(Cc2csc(C(C)=O)c2)C[C@H]1C(=O)O` the “Percent Effect” value was -15.68%. With `CC(C)NC(=O)C1CCc2nnc(CNC(=O)c3cccnc3)n21` (stereo unspecified) the “Percent Effect” value was 109.4%. `O=c1c2cnc(N3CCOCC3)nc2ccn1-c1ccccc1` was tested, and the “Percent Effect” value was 4.201%. In the case of `COCCN1CCCC2(CCN(C(=O)c3cnc(O)cn3)C2)C1=O` (stereo unspecified), the “Percent Effect” value is reported as -81.96%. `CC(C)N(C)Cc1n[nH]c2c1CCN(C(=O)c1cc[nH]n1)C2` was tested, and the “Percent Effect” value was 93.85%. With `Cc1ccc(-c2ncc(C(=O)NCCNc3ncccn3)s2)c(C)c1` the “Percent Effect” value was -5.367%. `CN(Cc1ccc(C(N)=O)cc1)c1ccc(C(F)(F)F)cn1` was tested, and the “Percent Effect” value was 16.53%. In the case of `C[C@]1(O)CCN(Cc2cncs2)C[C@@H]1Oc1cccc(F)c1`, the “Percent Effect” value is reported as 4.149%. With `CC(=O)N1CCC(c2nc3ccc(-c4ccnn4C)cn3n2)CC1.O=C(O)C(F)(F)F` the “Percent Effect” value was 79.91%. For `Cc1ccc(C(C(=O)N2CC(c3ccccn3)C2)N(C)C)cc1` (stereo unspecified), the “Percent Effect” value was 13.16%. In the case of `CCSc1ccc(C(=O)N2CCCCC2C(=O)NC(C)(C)C)cn1` (stereo unspecified), the “Percent Effect” value is reported as 116.3%. For `CSCC(CCO)NC(=O)Nc1cc(Br)ccc1C` (stereo unspecified), the “Percent Effect” value was 9.066%. In the case of `CNC[C@H]1CC[C@H](c2cc(CN(C)C(=O)c3cnccn3)n(C)n2)CC1.Cl`, the “Percent Effect” value is reported as 49.34%. `COCCN1CCOCC2(CCCN(Cc3cccc(F)c3)C2)C1.O=C(O)C(F)(F)F.O=C(O)C(F)(F)F` (stereo unspecified) was tested, and the “Percent Effect” value was 114.4%. `CCC(=O)N1CCCC(c2cc(Nc3ncccn3)nc(C)n2)C1` (stereo unspecified) was tested, and the “Percent Effect” value was -9.589%. `CCC(C)N(C)CCNC(=O)NCc1cccc(-n2cncn2)c1` (stereo unspecified) was tested, and the “Percent Effect” value was 23.44%. With `CCc1nccn1CC(=O)Nc1cccc(C(=O)OC)c1` the “Percent Effect” value was 94.76%. In the case of `COc1ccc(NC(=O)N(C)Cc2ccc(Br)o2)cn1`, the “Percent Effect” value is reported as 12.08%. For `Cc1csc(CNc2cnn(C(C)C)c2)n1`, the “Percent Effect” value was 2.502%. With `CC(CCNC(=O)NCCc1ccc(S(N)(=O)=O)cc1)c1ccccc1` (stereo unspecified) the “Percent Effect” value was 2.961%. For `CCc1nnc2n1CCN(C(=O)c1cnc(C3CC3)s1)C2`, the “Percent Effect” value was -2.147%.
